From PubChem BioAssay (NCI)
About 83,000 compounds went through this panel and 20% of them were active in at least one assay; those are over-represented in the sample as a whole.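 Single-concentration screen, 48 h exposure, 96-well plates. Endpoint: percent growth. Below 10 = active.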 Values without a mark were called inactive. Active and inactive are the calls of the source.

Tests used:
Assay in all cases: NCI-60 one-dose screen, 48 h (100 = growth as untreated, 0 = no growth, -100 = all killed)
Settings in all cases: 10 µM unless noted
[1] = test system: NCI-H23 lung
[2] = test system: NCI-H226 lung
[3] = test system: NCI-H322M lung
[4] = test system: HOP-62 NSCLC
[5] = test system: NCI-H460 lung
[6] = test system: HOP-92 NSCLC
[7] = test system: NCI-H522 lung
[8] = test system: A549/ATCC NSCLC
[9] = test system: 786-0 renal
[10] = test system: COLO 205 colon
[11] = test system: DU-145 prostate
[12] = test system: K-562 leukemia
[13] = test system: MALME-3M melanoma
[14] = test system: MDA-MB-231 breast
[15] = test system: RXF 393 renal
[16] = test system: SF-268 CNS
[17] = test system: SF-295 CNS
[18] = test system: SF-539 CNS
[19] = test system: UACC-257 melanoma
[20] = test system: M14 melanoma

SMILES | growth [1] [%] | growth [2] [%] | growth [3] [%] | growth [4] | growth [5] | growth [6] | growth [7] | growth [8] [%] | growth [9] | growth [10] | growth [11] [%] | growth [12] | growth [13] | growth [14] [%] | growth [15] [%] | growth [16] | growth [17] [%] | growth [18] | growth [19] | growth [20]
COc1c2c(cc3c1C(=O)N[C@@H]1[C@@H](O)[C@@H](O)[C@H](O)C[C@@H]31)OCCO2 | 104 | 92.6 | 93.5 | 99.9% | 109% | 91.6% | 93.4% | 96.5 | 97.4% | 103% | 107 | 95.6% | 106% | 109 | 102 | 97.9% | 99.6 | 106% | 98.8% | 105%
O=C(CCCCCCCC(=O)N1CCCCC1)N1CCCCC1 | 94.6 | 109 | 115 | 110% | 98.7% | 98.8% | 88.8% | 102 | 105% | 113% | 106 | 114% | 115% | 94.1 | 123 | 104% | 117 | 103% | 89.3% | 102%
N=C(N)c1ccc(-c2ccc(-c3ccccc3)o2)o1 | 49.6 | 78.5 | 60.3 | 46.9% | 6.8% (active) | 24.2% | 50.5% | 26.2 | 33.4% | -73.1% (active) | 46.3 | 9.73% (active) | 50.3% | 29.8 | 47 | 38.1% | 44 | 35.3% | 69.3% | 14.1%
CCOc1ccc(NC(=O)Nc2ccc(OCC)cc2)cc1 | 106 | 104 | 104 | 98.2% | 106% | 106% | 103% | 95.9 | 108% | 104% | 106 | 97.6% | 100% | 110 | 114 | 104% | 95.7 | 97.2% | 113% | 109%
O=C(NCCNC(c1ccccc1)C(NCCNC(=O)c1ccccc1)c1ccccc1)c1ccccc1 (stereo not given) | 83.3 | 100 | 95.7 | 104% | 59.6% | 84.8% | 69.4% | 106 | 106% | 106% | 19.8 | 81.6% | 101% | 98 | 72.9 | 99.7% | 81.8 | 103% | 96.9% | 86.3%
N#Cc1c(-c2ccc(Br)cc2)nc2c(N=Nc3ccc(S(N)(=O)=O)cc3)c(N)nn2c1N | 63.7 | 66.2 | 74.7 | 52.2% | 37.1% | 31.5% | 38.6% | 68.4 | 69.9% | 25.5% | 33.2 | 36.3% | 57.7% | 41.2 | 42.2 | 55.9% | 61.9 | 38.6% | 82.6% | 41.4%
CC1=C2CC/C(C)=C/CC[C@]3(C)O[C@H]3CC/C(C)=C/[C@H]2OC1 | 97.3 | 109 | 101 | 107% | 107% | 94.6% | 87% | 90.5 | 92% | 104% | 110 | 87.5% | 112% | 96.5 | 126 | 105% | 91 | 95.1% | 98.3% | 103%
O=C1/C(=C/c2c[nH]c(=O)[nH]c2=O)SC(=S)N1Cc1ccccc1 | 96.4 | 102 | 95.1 | 101% | 105% | 98.5% | 90.7% | 101 | 100% | 88.2% | 102 | 101% | 97.6% | 101 | 110 | 95.2% | 102 | 96.9% | 104% | 98.8%
CNC(=O)c1cc(Oc2ccc3c(c2)sc2nc(-c4ccc(Cl)c(C(F)(F)F)c4)cn23)ccn1 | 53 | 52.6 | 88.5 | 75.9% | 51.3% | 73.1% | 42.6% | 61 | 68.6% | 58.4% | 74 | 30% | 47.4% | 77.1 | 87.1 | 73.7% | 48.5 | 64.4% | 35.9% | 69.5%
Cc1nn(C)c2ncnc(N/N=C/c3cccc(O)c3O)c12 | 20.8 | 42.7 | 14.7 | 4.24% (active) | 2.65% (active) | 23.3% | 19.9% | 20.9 | 2.11% (active) | -3.31% (active) | 18.1 | 12.7% | -11.5% (active) | 24.7 | 11 | 6.68% (active) | 18.3 | 5.37% (active) | 3.75% (active) | -48.5% (active)
COc1ccc(CN2C(=O)OC(C)(COC(C)=O)C2=O)cc1 (stereo not given) | 108 | 98.1 | 99 | 106% | 111% | 100% | 91.4% | 94.5 | 106% | 119% | 107 | 94.5% | 102% | 103 | 105 | 102% | 99.7 | 96% | 100% | 105%
O=C(/C=C/c1cccc(Oc2ccccc2)c1)c1ccc(Nc2nc(Nc3ccc(F)cc3)nc(Nc3ccc(Cl)cc3)n2)cc1 | 77.1 | 113 | 93.8 | 104% | 108% | -6.77% (active) | 109% | 90.2 | 96.1% | 103% | 117 | 11.5% | 90.4% | 108 | 96.6 | 99.9% | 104 | 116% | 109% | 106%
Nc1ncnc2c1N=C(c1ccc(Cl)cc1)CC(c1cccc(Nc3ccnc4cc(Cl)ccc34)c1)N2 (stereo not given) | 66.8 | 87.5 | 84.1 | 70.4% | 75.6% | 44.7% | 93.8% | 84.5 | 67.5% | 66.2% | 83.2 | -0.992% (active) | 84.8% | 63.5 | 34.1 | 53.4% | 67 | 76% | 105% | 64.8%
CNC(=O)c1cc(Oc2ccc3c(c2)sc2nc(-c4cc(C(F)(F)F)cc(C(F)(F)F)c4)cn23)ccn1 | 44.8 | 26.8 | 89.8 | 25.4% | 38.3% | 27% | 35% | 39.5 | 61.3% | 55.3% | 67.7 | 29.4% | 47.1% | 48.2 | 79.8 | 65.1% | 36.2 | 52.4% | 34.5% | 69.3%
Cc1nn(-c2ccc([N+](=O)[O-])cc2)c2ncnc(N/N=C/c3ccccc3O)c12 | 15.3 | 35 | 13.4 | -2.87% (active) | 0.666% (active) | 36.6% | 0.557% (active) | 13 | 3.2% (active) | 1.21% (active) | 20.7 | 11.2% | 2.12% (active) | 29 | 15.7 | 9.25% (active) | 12.6 | 7.49% (active) | 13.2% | -17.7% (active)
Cc1ccc(Cc2cnc(NC(=O)/C=C/c3ccc(C)o3)s2)cc1 | 56 | 69.9 | 48.1 | 53.6% | 12% | 59.5% | 19.3% | 35.7 | 42% | 23.2% | 33.9 | 18.6% | 35.2% | 67.9 | 41.6 | 52.9% | 23.6 | 23.6% | 62.5% | 12.1%
